Source: PubChem BioAssay
An excerpt weighted towards active compounds, which were near 0.74% of everything screened.
UGM FP inh = inhibitors of M. tuberculosis UDP-galactopyranose mutase; P9WIQ1; purified UGM, fluorescence polarization probe displacement; inhibition, % at 10 µM; 320,000 tested, 0.06% active; in the data active = inhibition above about 10%, passing the limit was not always enough
MazF activator = activators of E. coli MazEF toxin-antitoxin RNase; FAM/BHQ RNA-DNA oligo cleavage fluorescence, 5 h; activation, % at 20 µM; 350,000 tested, 0.32% active; AID 504720; in the data active = activation above about 50%
Target sequence (P0AE70 whole entry, looked up): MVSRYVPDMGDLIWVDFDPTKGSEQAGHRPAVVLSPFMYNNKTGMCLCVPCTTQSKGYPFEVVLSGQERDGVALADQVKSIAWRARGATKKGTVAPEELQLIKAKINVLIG
Vc quorum ag = inducers of Vibrio cholerae quorum light production without autoinducers; activation, % at 18.7 µM; 350,000 tested, 0.16% active; V. cholerae BH1578 lux reporter, luminescence, 6 h; in the data active = activation mostly above about 9.7%, no sharp cut-off
Mtb bLac sens = beta-lactam sensitization of Mtb H37Rv; M. tuberculosis H37Rv growth with meropenem, percent inhibition; AID 434955; inhibition, % at 25 µM; 330,000 tested, 0.27% active; call rule not given here;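 note: growth measured after seven days incubation then overnight dye step; 0% = bacteria only wells and 100% = bacteria with antibiotic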
FadD28 binding = M. tuberculosis FadD28 bisubstrate binding inhibition | FadD28 bisubstrate probe binding, fluorescence polarization | AID 588549 | inhibition, % at 12.5 µM | 360,000 tested, 0.22% active; in the data active = inhibition above about 8.5%, passing the limit was not always enough
Rv3671c protease = inhibits the M. tuberculosis serine protease Rv3671c. inhibition, % at 5.96 µM. 320,000 tested, 0.048% active; in the data active = inhibition above about 38%;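 note: extracellular domain of Rv3671c used as enzyme; 0% = enzyme with DMSO and 100% = no enzyme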
Target sequence (P9WHR9 whole entry, looked up, the tested form may be a part): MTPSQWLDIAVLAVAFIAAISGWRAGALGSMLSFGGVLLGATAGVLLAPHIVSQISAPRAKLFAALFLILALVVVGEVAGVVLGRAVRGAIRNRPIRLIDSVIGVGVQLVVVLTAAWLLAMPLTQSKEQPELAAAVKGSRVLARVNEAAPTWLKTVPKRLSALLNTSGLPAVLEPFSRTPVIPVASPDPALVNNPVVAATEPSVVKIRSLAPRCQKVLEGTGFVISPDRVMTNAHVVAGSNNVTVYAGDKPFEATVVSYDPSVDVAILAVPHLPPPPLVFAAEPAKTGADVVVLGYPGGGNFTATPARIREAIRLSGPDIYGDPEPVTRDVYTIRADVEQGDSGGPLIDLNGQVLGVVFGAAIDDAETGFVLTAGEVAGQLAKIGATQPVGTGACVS
The depositor's hits bear a star; ! = not confirmed by another sample.

O=C1Nc2ccccc2/C1=C/c1cnc(-c2ccccc2)[nH]1 was read as UGM FP inh 1, MazF activator 98*, Vc quorum ag inactive, Mtb bLac sens -8, FadD28 binding -1 and Rv3671c protease -2.
Screening O=C(N[C@@H](Cc1ccccc1)C(=O)N1CCC2(CC1)NCCc1[nH]cnc12)c1cccc(F)c1 returned UGM FP inh -1, MazF activator 1, Vc quorum ag -1, Mtb bLac sens 3, FadD28 binding -1 and Rv3671c protease 3.
Screening CC(C)c1nc2sc3c(=O)[nH]cnc3c2c2c1CCCC2 returned UGM FP inh -2, MazF activator 68*, Vc quorum ag inactive, Mtb bLac sens 3, FadD28 binding -3 and Rv3671c protease -12.
`COc1ccc(NS(=O)(=O)c2ccc3c(c2)NC(=O)C(C)S3)cc1` (stereo not given) gave UGM FP inh -1, MazF activator 4, Vc quorum ag inactive, Mtb bLac sens 3, FadD28 binding -2 and Rv3671c protease 5.
For CCOc1ccccc1N1CCN(C2=C(NS(=O)(=O)c3cccs3)C(=O)c3ccccc3C2=O)CC1 the results were UGM FP inh 2, MazF activator 11, Vc quorum ag 0, Mtb bLac sens 60, FadD28 binding 14* and Rv3671c protease -3.
Screening CCc1ccc(/C=C/C(=O)C2C(=O)c3ccccc3C2=O)cc1 returned UGM FP inh 3, MazF activator -10, Vc quorum ag inactive, Mtb bLac sens 98, FadD28 binding 13* and Rv3671c protease 7.
For Nc1nc(N)nc(Cc2ccccc2O)n1 the results were UGM FP inh -2, MazF activator 3, Vc quorum ag 0, Mtb bLac sens 3, FadD28 binding -2 and Rv3671c protease -8.
For O=S(=O)(CC(O)(c1ccccc1)c1ccccc1)CC(O)(c1ccccc1)c1ccccc1 the results were MazF activator 69*, Vc quorum ag 1 and FadD28 binding -1.
CCOC(=O)C1CCN(C(=O)N(CC)CC)CC1 was read as UGM FP inh 4, MazF activator 0, Vc quorum ag 0, Mtb bLac sens 11, FadD28 binding -3 and Rv3671c protease 2.
For COc1ccc(Cn2c(-c3ccccc3C)nc3c(c(=O)c4ccccc4n3C)c2=O)cc1 the results were UGM FP inh -1, MazF activator 67*, Vc quorum ag inactive, Mtb bLac sens -4, FadD28 binding -4 and Rv3671c protease 6.
`O=C(Nc1ccc2oc(-c3ccccc3)nc2c1)c1cc(-n2cnnc2)ccc1Cl` gave UGM FP inh 1, MazF activator 54*, Vc quorum ag inactive, Mtb bLac sens 61, FadD28 binding -5 and Rv3671c protease -7.
`O=C(CCN1C(=O)/C(=C\c2ccco2)SC1=S)Nc1ccc(C(=O)O)c(O)c1` gave UGM FP inh 1, MazF activator -2, Vc quorum ag inactive, Mtb bLac sens 7, FadD28 binding 15* and Rv3671c protease -17.
Screening CCOC(=O)C1CCN(S(=O)(=O)c2c(Cl)ccc3nonc23)CC1 returned UGM FP inh -1, Vc quorum ag 0, Mtb bLac sens inconclusive, FadD28 binding -3 and Rv3671c protease -5.
COc1ccc(C)cc1NC(=O)CNC(=O)[C@@H]1Cc2ccccc2CN1 was read as UGM FP inh -1, MazF activator 7, Vc quorum ag 0, Mtb bLac sens -1, FadD28 binding -1 and Rv3671c protease 2.
Screening C=Cc1c(C)c2cc3[nH]c(cc4nc(cc5nc(cc1[nH]2)C(C)=C5CCC(=O)O)C(CCC(=O)O)=C4C)c(C)c3C=C returned UGM FP inh -3, MazF activator -47, Vc quorum ag -1, Mtb bLac sens -1, FadD28 binding 43*! and Rv3671c protease 32.
`CCCCC(C(=O)O)C(C)CC(=O)Nc1cccc(C(=O)O)c1` (stereo not given) gave UGM FP inh 3, MazF activator -7, Vc quorum ag inactive, Mtb bLac sens 5, FadD28 binding -2 and Rv3671c protease 1.
CN1CCN(CCCN2c3ccccc3Sc3ccc(Cl)cc32)CC1 was read as UGM FP inh 4, MazF activator 6, Vc quorum ag 4, Mtb bLac sens 100, FadD28 binding 8.2* and Rv3671c protease 7.
For CC(C)Cc1nc2oc3c(N4CCN(CCO)CC4)ncnc3c2c2c1CCCC2 the results were UGM FP inh -1, MazF activator -1, Vc quorum ag 0, Mtb bLac sens 95, FadD28 binding -5 and Rv3671c protease -4.
For Cc1ccc2c(c1Cl)NC(C(=O)O)C1CC(Sc3ccccc3[N+](=O)[O-])C(Cl)C21 (stereo not given) the results were UGM FP inh 1, MazF activator -9, Vc quorum ag 0, Mtb bLac sens 0, FadD28 binding -11 and Rv3671c protease 4.
`COC(=O)c1ccc2cc(C)cc(C)c2n1` gave FadD28 binding 1.
For CCCCCNC(=O)c1ccc2c(=O)[nH]c3c(C(=O)NCC4CCCO4)sc(=S)n3c2c1 (stereo not given) the results were UGM FP inh 0, MazF activator 1, Vc quorum ag inactive, Mtb bLac sens 99, FadD28 binding 17* and Rv3671c protease 0.
COc1cccc(NCc2cc(=O)oc3cc(C)c(O)cc23)c1 was read as UGM FP inh -1, MazF activator 3, Vc quorum ag 0, Mtb bLac sens -2, FadD28 binding 0 and Rv3671c protease 0.
`CCCCCC/C(C)=C1/SC(=S)NC1=O` gave UGM FP inh -2, MazF activator -16, Vc quorum ag -6, Mtb bLac sens 10, FadD28 binding -9 and Rv3671c protease -8.
`Cc1nnc(SCc2c(Cl)cccc2Cl)n(N)c1=O` gave UGM FP inh -2, MazF activator 2, Vc quorum ag 58*, Mtb bLac sens -3, FadD28 binding -2 and Rv3671c protease -4.
Screening COCC#Cc1ccc2c(c1)O[C@@H](CN(C)C(=O)Nc1ccc(OC)cc1)[C@H](C)CN([C@H](C)CO)S2(=O)=O returned MazF activator 5, Vc quorum ag 0 and FadD28 binding -1.
`CSc1nc(C)c(C(=O)Nc2ccccc2)c(-c2ccco2)c1C#N` gave UGM FP inh 6, MazF activator 2, Vc quorum ag 0, Mtb bLac sens inconclusive, FadD28 binding -1 and Rv3671c protease -5.
CCN1C(=O)NC(=O)/C(=C\c2cn(CC(=O)O)c3ccccc23)C1=O was read as UGM FP inh 0, Mtb bLac sens 1 and Rv3671c protease -13.
`Cc1ccc(C)c(S(=O)(=O)NC(C)C(=O)Nc2ccc(-c3nc4ccccc4s3)cc2)c1` (stereo not given) gave UGM FP inh -2, MazF activator 52*, Vc quorum ag 3, Mtb bLac sens 10, FadD28 binding -1 and Rv3671c protease 1.
